From PubChem BioAssay AID1159580 (chemical genetic matrix, 2015)
Where “and” joins values, the source holds several entries; their conditions need not be identical. Identical values can stand only once. Out of some 5,500 compounds screened, about 2,000 (36%) were called active. Another 18% or so got no clear call; they are omitted. Cut-off read from the data, not from the text of the source: active = normalized growth mostly below about 0.91 (no sharp cut-off); inconclusive = no clear call, values can overlap the other calls; inactive = mostly above about 0.92. The list shows a part of the results.

Assay: chemical genetic growth profiling, strain panel (AID 1159580);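 note: tested at 20 µM; growth read once vehicle control cultures reached saturation at 30 °C; 1 = growth at the plate median or of vehicle wells; lower values mean less growth of the strain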
Conditions: S. cerevisiae deletion strains, growth OD

Measured: normalized growth

N#Cc1c(Cl)cccc1Cl
inactive: locus YAL013W, strain DEP1, hits give low values 1.01 | locus YAL021C, strain ccr4, hits give low values 1.01 | locus YAL026C, strain drs2, hits give low values 0.988 | locus YAL030W, strain snc1, hits give low values 0.979 | locus YBL061C, strain skt5, hits give low values 0.979 | locus YBR009C, strain hhf1, hits give low values 0.959 | locus YBR021W, strain FUR4, hits give low values 1.02 | locus YBR023C, strain chs3, hits give low values 0.981 | locus YBR171W, strain sec66, hits give low values 0.982 | locus YBR229C, strain ROT2, hits give low values 1.01 | locus YBR231C, strain swc5, hits give low values 0.98 | locus YBR279W, strain paf1, hits give low values 0.983 | locus YCL011C, strain gbp2, hits give low values 0.954 | locus YCL016C, strain dcc1, hits give low values 0.983 | locus YCL029C, strain bik1, hits give low values 1.01 | locus YCL069W, strain vba3, hits give low values 0.98 | locus YCR088W, strain abp1, hits give low values 0.985 | locus YDL005C, strain med2, hits give low values 0.977 | locus YDL035C, strain GPR1, hits give low values 1.01 | locus YDL040C, strain nat1, hits give low values 0.991 | locus YDL074C, strain BRE1, hits give low values 1.03 | locus YDL101C, strain DUN1, hits give low values 1.01 | locus YDL134C, strain PPH21, hits give low values 1 | locus YDL185W, strain tfp1, hits give low values 1.01 | locus YDL192W, strain arf1, hits give low values 1.01 | locus YDR001C, strain nth1, hits give low values 0.977 | locus YDR069C, strain doa4, hits give low values 0.983 | locus YDR101C, strain arx1, hits give low values 1.01 | locus YDR137W, strain rgp1, hits give low values 1.01 | locus YDR150W, strain NUM1, hits give low values 1.01 | locus YDR159W, strain sac3, hits give low values 0.995 | locus YDR162C, strain NBP2, hits give low values 1.01 | locus YDR195W, strain ref2 0.991 | locus YDR297W, strain sur2, hits give low values 0.972 | locus YDR318W, strain mcm21, hits give low values 1.01 | locus YDR334W, strain swr1, hits give low values 0.952 | locus YDR335W, strain msn5, hits give low values 0.977 | locus YDR388W, hits give low values 1.01 | locus YDR392W, strain spt3, hits give low values 1 | locus YDR502C, strain sam2, hits give low values 1.01 | locus YEL003W, strain gim4, hits give low values 0.969 | locus YEL037C, strain rad23, hits give low values 0.981 | locus YEL061C, strain CIN8 (second series), hits give low values 0.98 | locus YEL061C, strain CIN8, hits give low values 1.01 | locus YER015W, strain faa2, hits give low values 0.98 | locus YER016W, strain bim1, hits give low values 0.979 | locus YER110C, hits give low values 1 | locus YER111C, strain swi4, hits give low values 0.965 | locus YER155C, strain BEM2 (second series), hits give low values 0.975 | locus YER155C, strain BEM2, hits give low values 1.01 | locus YER167W, strain BCK2, hits give low values 1.01 | locus YFR010W, strain ubp6, hits give low values 0.98 | locus YGL078C, strain dbp3, hits give low values 1.01 | locus YGL086W, strain mad1, hits give low values 1.01 | locus YGL167C, strain pmr1, hits give low values 0.978 | locus YGL173C, strain kem1, hits give low values 0.99 | locus YGL227W, strain vid30, hits give low values 0.974 | locus YGL240W, strain doc1, hits give low values 0.965 | locus YGL248W, strain PDE1, hits give low values 1 | locus YGL253W, strain hxk2, hits give low values 0.987 | locus YGR078C, strain PAC10, hits give low values 1.01 | locus YGR135W, strain pre9, hits give low values 1.01 | locus YGR229C, strain SMI1, hits give low values 1.02 | locus YGR252W, strain gcn5, hits give low values 1.09 | locus YHR013C, strain ard1, hits give low values 1.02 | locus YHR027C, strain rpn1, hits give low values 0.977 | locus YHR030C, strain SLT2, hits give low values 1.02 and 0.941 | locus YHR079C, strain IRE1 (second series), hits give low values 1.01 | locus YHR079C, strain IRE1, hits give low values 0.965 | locus YHR094C, strain hxt1, hits give low values 1.01 | locus YHR129C, strain ARP1, hits give low values 1.01 | locus YHR142W, strain chs7, hits give low values 0.976 | locus YHR200W, strain rpn10, hits give low values 1.01 | locus YIL066C, strain RNR3, hits give low values 1.04 | locus YIL073C, strain SPO22, hits give low values 1.03 | locus YIL125W, strain kgd1, hits give low values 1.01 | locus YIR030C, strain dcg1, hits give low values 1.02 | locus YJL092W, strain hpr5, hits give low values 0.976 | locus YJL095W, strain BCK1 (second series), hits give low values 0.997 | locus YJL095W, strain BCK1, hits give low values 0.999 and 0.941 | locus YJL115W, strain asf1, hits give low values 0.959 | locus YJL129C, strain trk1, hits give low values 0.976 | locus YJL134W, strain LCB3, hits give low values 1.01 | locus YJL154C, strain vps35, hits give low values 0.978 | locus YJL164C, strain tpk1, hits give low values 0.996 | locus YJL166W, strain qcr8, hits give low values 0.978 | locus YJL168C, strain set2, hits give low values 1.01 | locus YJL187C, strain SWE1 (second series), hits give low values 1.01 | locus YJL187C, strain SWE1, hits give low values 0.988 | locus YJR043C, strain POL32, hits give low values 1.02 | locus YJR066W, strain TOR1, hits give low values 0.936
